In all, about 2,700 sequences were measured (“arbitrary fluorescence units”: median about 4,100, highest 2% from about 54,000 on). Only a selection was taken, and the highest values are over-represented in it overall.
biological target: T1, ETS1 (UniProt P14921); experiment: ETS1 binding intensity (PBM fluorescence) (arbitrary fluorescence units); higher = stronger binding; settings: ETS1 concentration 10 nM
T1 sequence: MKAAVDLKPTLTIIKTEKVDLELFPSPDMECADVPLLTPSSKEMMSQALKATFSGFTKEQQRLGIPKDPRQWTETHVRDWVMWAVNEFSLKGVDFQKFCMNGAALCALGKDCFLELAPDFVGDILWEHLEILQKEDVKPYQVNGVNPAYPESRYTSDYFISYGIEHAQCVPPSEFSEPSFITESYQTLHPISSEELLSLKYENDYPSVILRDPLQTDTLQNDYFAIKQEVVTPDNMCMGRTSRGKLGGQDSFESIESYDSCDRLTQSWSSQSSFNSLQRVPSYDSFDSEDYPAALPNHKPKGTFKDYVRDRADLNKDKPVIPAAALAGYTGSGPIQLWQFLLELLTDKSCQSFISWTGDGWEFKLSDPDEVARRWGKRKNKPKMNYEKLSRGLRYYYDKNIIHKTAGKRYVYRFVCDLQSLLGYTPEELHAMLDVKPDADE
Method: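 gcPBM on wild-type 36-bp genomic probes with two neighbouring ETS1 sites (4-24 bp apart). Recombinant human ETS1 (10 nM) was detected with anti-ETS1 antibody fluorescence. Values are medians over 3 replicate spots. The probes sit in constant array flanks that are not printed.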

| Sequence | ETS1 binding intensity |
| --- | --- |
| TGGGGTTTCCTGGGGTGTTCTGTCTACATCCTGAGA | 5150 |
| CGCTGCTTCCGGGTCTCGGCAAGCACTTCCGGGGTG | 30400 |
| GGAGCACTTCCGCTGGACGCACGCACTTCCGGCCCC | 50800 |
| TGAATGCTGTCATTTCCGCTTCCGCCTCCTTCTTTC | 26500 |
| TGTTTACTTCCGGCTTTTCGCCTAATTCCGGCGGCC | 55000 |
| TTCCTCTCCTTTCCGCGAGACCTTCCGCGGTTATCC | 178 |
| CCTGAGTTTCCTTGTCTGGAGCTGCAGGATATTTGT | 800 |
| GGGTGCTTCCGGGGCAGCGCGCGCCACTTCCGACCT | 33500 |
| GCGTTACTTCCGGCGCGCGGCGGGCGGAAGTCCGGG | 69700 |
| CGTCCACTGGAGGCTTCCTTCCGGCGCCCGCGTGCC | 3590 |
| TGCCCGGCTTCCGGGTGGCTGCGCGGAAGCGCGGTG | 20900 |
| GAGCACGACTTCCGGCCTGAAAAGGAAGTCTCCTCC | 89000 |
| TGACAAGAGCCGGAACCGTCACTTCCGGCGGCGCGG | 24700 |
| CGTCCTGACTTCCGGGGCGGGACGGAAGAGCGGGCG | 25800 |
| TCCTCCTCACTTCCGCCGGAGCGGAAACGGTGAGGA | 31200 |
| GACAGTTTCCTCTTTCACACTAGAATATCCTGTTGT | 10900 |
| AGCACTTCCTGTTTGATCTCTATGATCCATCCTGTT | 106000 |
| TTACACTACTTCCGCCGCCTCACTTCCGGTGACGCG | 34100 |
| AGACTTCCGTTCTGGCTCTCACTCTAGTTTCCTGGT | 67500 |
| TGCCACATCCTGTCTTTTTACCTCCTTTCCTGCTTA | 51200 |
| ACGTCACTTCCGGCGCCGGGGCTCACTTCCTGGTGC | 87500 |
| TGCCAAGTTACACTTCCTGTTTCCTCTCTGTGTGCC | 31700 |
| CCCAGCGAGAGGTTTCCTCTTCCGGCACCTGACCCC | 4930 |
| GTCACTTCCGGCCCCGAGTTCGAGCCGCTTCCGGGT | 115000 |
| AGCCTTTGTATTTCCTTTCAGAGGAAACCCCAATGC | 5570 |
| TAGTCCTGAAACTTCCTCTGCTTCCTCCTCCTGCCC | 2700 |
| GGACCGGAAGTGCCTCCTGCGGAGGCAGGAAGTCCC | 58700 |

| Sequence | ETS1 binding intensity |
| --- | --- |
| TGCGCATTTCCGCTCCTTGCCGGTTTTCCGGACCTC | 36000 |
| CCACTTCCGGCATGCGCAGGGACGCACCTTCCGGCT | 109000 |
| CATCCTTGGCATTTCCTCTGAGGAAGCTCGCACCCC | 3550 |
| TGCGGGGCGGAAGCCGGGGCGTGACTTCCGGCGCCG | 11600 |
| CTGCTACAGGAAATCGCTTGTTATTTCCTGTAATGC | 10900 |
| GCGCCGGAAGCAGAGACGCGTTTCGGGAGGAAGGTG | 3580 |
| GAGACGGGACTTCCGGCTCCCGGGGAAGTCCCGCCC | 53500 |
| GGTTGGTGATTGGCAGGATCCTGGTATCCGCTAACA | 278 |
| ATTTTCGGTCTTCCGGTCAGCCGGAACCACTCACAC | 29800 |
| GCAGAAGGGAGGAAGAAGCAGGCGGAAGCAGCCGGT | 522 |
| ACCCGGAAGCGCTTCACCCAGCCTGAGCGGAAGAAC | 5640 |
| TCAACATCCTGCTTCTCAGGGCACCACAGGAAATGT | 36600 |
| CCAAGCTGGTTTCCTCTCCGGTTTCCTCCGGGGTGG | 3800 |
| CAAGCGATTCTTCCGCCTCAACTTCCTGAGTAGCTG | 5800 |
| GCTCCGCCCCCGGAAGCCTCACTTCCGGGCGCGAGC | 25300 |
| GGACTTCCCAACTAGACAGACCAAATGAGGAAGTTG | 880 |
| AGGCAGGAAGTACCGCCTGATGCTCAGCTTCCGCTG | 9880 |
| CCGGGAGCTCCGGATGCAGACAGGAAGTGGGCAGGG | 9950 |
| GTTATGATAACGGAACTACAGTTCCTCCAGGATGGA | 195 |
| AGAAGCACACAAGGAAGTGTTTCCGGGACAGAGGGT | 9030 |
| GGGCCTAGGAAATGCCGCACTACAACTTCCGTCGGG | 992 |
| GAGGGTAACTTCCTGTTTCTGCCTTCCGGGTTTGAG | 47100 |
| GCACCCGGAAGCCGCTTGCGGGCTCCCGGAAGCGGC | 8720 |
| CGCCCCTGGGGCTTCCGCGGCGGAAGCCTAGCGTCC | 824 |
| GCAGGAGACGGAAGATGCATGGGTTTCCTGGCGCGC | 424 |
| ACTGCCTTCCTGGCCTGGTGGTGAGAGGAAGTCGGG | 2260 |
| TCCACTTCCGGGTCCGGGACACCGCCCGGATCTTGC | 64200 |

| Sequence | ETS1 binding intensity |
| --- | --- |
| TGGGGTCTTCCGGTTGGACCCCTGCTTCCGCTGATT | 24400 |
| TCAGTGGGCGGAAGAGGTGGCCCCGGATGCTGCGGC | 1430 |
| CGCGCCGGGTGTTTCCGCTACTTCCCTGCGGCGGGG | 7930 |
| GCAACTTCCGCCCTGAGAAGGGTGGGGCTTCCGTCT | 63000 |
| CGGGCACTTCCGGCGCGAACCGCTACTTCCGGTGCG | 95900 |
| CCCGGAGTTCCGCGCGGCGCCAGCCCTTCCGCCACG | 375 |
| TTTTATTTCCGGTTCTGAGGACGCCGCGGAAGCGGG | 78400 |
| AGCAACTTCCGGTGCGCTTAGCGTTACTTCCGGCGC | 116000 |
| AGCCCAAGCGCGGAAGAGGGCGGAAGGAGAACCCCT | 240 |
| ACAACCTTTAAACTTCCGGTTTCCTCTGTGCGAGGT | 56700 |
| GCCCTTCCGGTTATTTCCCTTCCTGTTTGTCTGCCT | 48700 |
| TTCATTTCCGGCGGCGGAGGCGGCAGTTTCCTAAGC | 73000 |
| GGCTCACTTCCGGCCTCAGAGCCGCTTCCGGCGCGC | 71400 |
| GCCGGCGAGCGGAAGAGGCTGCAGGAAGGCCGGCCC | 3170 |
| GCCCGAGCCGCTTCCGGGTACTTCCGGCGGCCGCGG | 39600 |
| CTATGGTAGGAAACCCAGAAAACAGGAAGTGGCCTC | 3030 |
| GTCACCACATCCTGAGGCTTCTCATTTCCTTTCTAC | 6290 |
| CGGGGCTCCCGGAAGCCGCCCCTTCCGCCAGCTTGC | 4520 |
| GGAGGAGGCGGAGGAAACCCGGAAAAGGGGCCGCGC | 382 |
| AGCAGGAAGGACCTCAGTCCTCCAGTGCGGATGCTG | 207 |
| CGCCGGAAGTGGTCGCGGGTCGTTCTGCTTCCTGCC | 18000 |
| TTCCTCAGGGAAGTTCGGGTGAGAGGAAGTGCCTGC | 228 |
| GAGGCGCTTCCTCAGTTGGACTCCACTTCCTCTCCG | 4590 |
| ATCTGCAGGATGTAAGAAGAATAGAAGGAAGCTGGG | 1930 |
| ACCGCCCGGAAGTGACGCGCCCGCGCATCCGGCCAC | 19800 |
| GACAGGAAGGCTACAGGCTGCCTGTGGCTTCCGTGT | 386 |
